Results reported in PubChem BioAssay (NCATS).
Records with an inconclusive call do not appear. A call without a number means that no potency is given here. The source made the active and inactive calls. Calls follow the shape of the dose curve; as a rule, active = well fitted curve in the direction sought with a large enough effect; inconclusive = small, poorly fitted or top-dose-only effect, or another doubt; inactive = no such curve, though single readings can be large; an effect the other way counts as inactive or inconclusive.

Target: Glutathione peroxidase 1 (Homo sapiens) (UniProt P07203)
Sequence (P07203 whole entry, looked up): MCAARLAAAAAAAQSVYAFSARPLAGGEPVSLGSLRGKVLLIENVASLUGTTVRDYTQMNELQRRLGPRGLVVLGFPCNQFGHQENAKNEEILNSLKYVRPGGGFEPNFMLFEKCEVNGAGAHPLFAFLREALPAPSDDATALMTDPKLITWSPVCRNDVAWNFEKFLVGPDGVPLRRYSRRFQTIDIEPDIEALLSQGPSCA
Test: Primary qHTS Assay for Inhibitors of Recombinant Selenoprotein Glutathione Peroxidase 1 (GPX1) (AID 1845191); also: nearly all actives have a fitted effect of over 65% in size
Conditions: recombinant GPX1, GR-coupled NADPH fluorescence, 15 min; series mostly up to 48.8 µM
How it was run: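 NADPH consumption tracked by fluorescence at 340/450 nm between t=0 and t=15 min, room temperature. Final mix: 10 nM GPX1, 100 nM glutathione reductase, 1 mM GSH, 0.5 mM NADPH, 0.5 mM cumene hydroperoxide, 0.01% BSA; 30 min compound–enzyme preincubation.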
In the case of `CCCCOC(=O)c1ccnc2cc(C(OCCN3CCCCC3)c3ccccc3C)sc12` (stereo not given), the Potency is reported as “inactive”. With `C=CCN1CC[C@]2(C)c3cc(O)ccc3CC1[C@@H]2C` the Potency was “inactive”. For `CN1[C@@H]2CC(O)C[C@H]1[C@@H]1O[C@@H]12` (stereo not given in full), the Potency was “inactive”. In the case of `Cc1ccc(-n2nccn2)c(C(=O)N2CCN(c3nc4cc(Cl)ccc4o3)CC[C@H]2C)c1`, the Potency is reported as “inactive”.

Tested on: not listed separately
Test: KB-8-5-11 P-gp reporter qHTS against the NCATS DSHEA and TCM libraries (AID 1919977)
Conditions: KB-8-5-11 cells; series mostly up to 26.1 µM
How it was run: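 Viability of drug-resistant KB-8-5-11 cells is measured by CellTiter-Glo luminescence following roughly 72 h treatment at 37C. Substances were titrated, with bortezomib as intraplate control.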
In the case of `COc1ccc(/C=C/c2cc(OC)cc(=O)o2)cc1`, the Potency is reported as “inactive”. With `C[C@@]12CC[C@@H]3[C@@](CC[C@H]4[C@@]3(C)CCC[C@@]4(C)C(=O)O)(CC1=O)C2` the Potency was “inactive”. In the case of `CCCCCCCCCCCC(=O)O`, the Potency is reported as “inactive”. With `CCCCCC/C=C/CCCCCCCCCC(=O)O` the Potency was “inactive”. With `CC(C)=CCC[C@](C)(O[C@@H]1O[C@H](CO)[C@@H](O)[C@H](O)[C@H]1O)[C@H]1CC[C@]2(C)[C@@H]1[C@H](O)C[C@@H]1[C@@]3(C)CC[C@H](O)C(C)(C)[C@@H]3[C@@H](O[C@@H]3O[C@H](CO)[C@@H](O)[C@H](O)[C@H]3O[C@@H]3O[C@@H](C)[C@H](O)[C@@H](O)[C@H]3O)C[C@]12C` the Potency was “inactive”. With `CCCCCCCC/C=C/CCCCCCCCCC(=O)O` the Potency was “inactive”. In the case of `OCC1=C[C@@H](O)[C@@H]2C=CO[C@@H](OC3O[C@H](CO)[C@@H](O)[C@H](O)[C@H]3O)[C@H]12` (stereo not given in full), the Potency is reported as “inactive”. With `CC12CC3(O)OC(O1)C1(COC(=O)c4ccc(O)cc4)C3CC21OC1OC(CO)C(O)C(O)C1O` (stereo not given) the Potency was “inactive”. In the case of `COc1ccc(C(=O)O)cc1`, the Potency is reported as “inactive”. In the case of `CCCCCCCC/C=C\CCCCCCCCCCCC(=O)O`, the Potency is reported as “inactive”. For `O=C(OC[C@H]1O[C@@H](OC(=O)c2cc(O)c(O)c(O)c2)[C@H](OC(=O)c2cc(O)c(O)c(O)c2)[C@@H](OC(=O)c2cc(O)c(O)c(O)c2)[C@@H]1OC(=O)c1cc(O)c(O)c(O)c1)c1cc(O)c(O)c(O)c1`, the Potency was “inactive”.
